# Compound activity (PubChem BioAssay)
# FUS suppressor: rescues growth of FUS-expressing yeast; 390,000 compounds, 0.24% hits; S. cerevisiae FUS-expressing, growth rescue, OD600, 24 h; Potency, µM (top dose mostly 76.6 µM), actives largely listed as activators;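 further: plate controls were DMSO vehicle for no effect and reference control for full effect; nearly all actives have a fitted effect of over 55% in size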
#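 Yeast expressing FUS under galactose induction, OD 0.005 in 2% galactose medium; compounds in a dilution series, 24 h at 30C. Growth rescue by absorbance at 600 nm; CP55940 positive control, DMSO negative.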
# aSyn rescue: rescues yeast growth from alpha-synuclein toxicity. Yeast expressing alpha-synuclein, growth rescue, BacTiter-Glo, 24 h. Potency, µM (titrated, usually from 46.1 µM), for inactives: at the top dose growth rescue (activation), usual class: activators. 370,000 compounds, 0.14% hits; further: % of control where 0% means no effect; nearly all actives have a fitted effect of over 65% in size
#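 Screening used galactose-induced yeast with toxic alpha-synuclein levels, exposed to compound for 24 hr at 30 deg C. Cell growth, read with BacTiter-Glo luminescence, gave the measured signal.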
# Abeta rescue: A-beta toxicity reversal in yeast. yeast expressing A-beta42, growth rescue, OD600, 48 h; response scale: 0% DMSO, 100% iron-clioquinol control. Potency, µM (titrated, usually from 46.1 µM), most hits filed as activators. 410,000 compounds, 0.063% hits. AID 1347071; further: nearly all actives have a fitted effect of over 55% in size
#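 Growth rescue measured by 600 nm absorbance after 48 h yeast culture at 30 C with compound. Values normalized between DMSO and an equimolar ferric chloride plus clioquinol control.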
# TDP-43 yeast inh: TDP-43 toxicity inhibition in yeast. 410,000 compounds, 1.8% hits. AID 652104. Potency, µM (titrated, usually from 46.1 µM), for inactives: at the highest dose growth rescue (activation), usual class: activators. TDP-43 expressing yeast growth rescue, BacTiter-Glo, 24 h; further: % of control where 0% means no effect; nearly all actives have a fitted effect of over 50% in size
#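 Readout is BacTiter-Glo luminescence of cell growth, so inhibitors register as activators. TDP-43-expressing yeast at OD600=0.02 in galactose medium, after raffinose pregrowth to mid-log, were incubated with compound for 24 hr at 30 deg C.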
# Mito fusion act: mitochondrial division inhibition or fusion activation | Potency, µM (titrated, usually from 46.1 µM), for inactives: at the highest dose growth rescue (activation), most hits filed as activators | S. cerevisiae fusion-defective mutant growth rescue, CellTiterGlo 48 h | 320,000 compounds, 0.23% hits; further: % of control where 0% means no effect; nearly all actives have a fitted effect of over 45% in size
#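 S. cerevisiae fusion-defective temperature-sensitive mutants (e.g. fzo1-1, mgm1-5) grown 48 h at 37C in YPEG (ethanol/glycerol non-fermentable) medium with 23 nl compound per well; growth rescue read as CellTiterGlo luminescence.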
# * marks the source's active call; other numbers are inactive results; i = inactive; ? = inconclusive; . = no result given; [ ] = dose if it differs, or a comment. This is a sample that favours compounds with a hit; in the whole collection about 2.2% have one here. The call rests on the fitted dose curve; in most records, active means well fitted curve in the direction sought with a large enough effect; inconclusive means small, poorly fitted or top-dose-only effect, or another doubt; inactive means no such curve, though single readings can be large; an effect the other way counts as inactive or inconclusive. Potency means the concentration at half of the fitted maximal effect.
SMILES,FUS suppressor,aSyn rescue,Abeta rescue,TDP-43 yeast inh,Mito fusion act
CCCOc1ccc(CNC(=O)CCCN2C(=O)CSc3c2c(C)nn3-c2ccccc2)cc1,?,.,i,17.8µM*,.
Cc1ccc(OCc2nc3ccccc3n2C(C(=O)Nc2c(C)cccc2C)C2CC2)cc1 (configuration not stated),8.91µM*,-0.8%,i,-16.8%,.
O=C(COC(=O)C1CCN(c2ccc(C(F)(F)F)cn2)CC1)NCc1cccc(Cl)c1,i,-18.5%,i,?,-6.6%
Cc1ccc(C(=O)NCC(=O)N(C)Cc2ccc(Cl)cc2Cl)s1,i,19.1%,i,8.91µM*,-10.3%
Nc1ncc2c(n1)CC(c1ccco1)CC2=O (configuration not stated),i,0.6%,i,14.1µM*,1.0%
COc1cccc(N2CCN(CC(=O)NCc3cccc(OC)c3OC)CC2)c1,i,.,.,.,.
CC(=O)c1c(C)[nH]c(C(=O)OCc2cccc(Cl)c2)c1C,i,-8.8%,i,15.8µM*,?
COc1ccc(C2SCCN2C(=S)Nc2cccc(Cl)c2)cc1 (configuration not stated),.,18.6%,i,17.8µM*,-5.3%
O=C(NC1CCCCN(Cc2ccc(OC(F)(F)F)cc2)C1=O)c1cccc(C(F)(F)F)c1 (configuration not stated),i,.,.,.,.
O=C(c1cccc(Oc2ccc([N+](=O)[O-])cc2)c1)N1CCOCC1,i,-8.1%,i,23.5%,0.0%
COc1ccc(NC(=O)Nc2ccc3c(c2)C(=O)N([C@H](C)CO)C[C@H](C)[C@@H](CN(C)C(=O)Nc2ccc(C(F)(F)F)cc2)O3)cc1,?,-5.6%,i,-10.1%,.
CC(=O)c1cc(CN2C(=O)c3ccccc3C2=O)cs1,i,20.6%,i,14.1µM*,1.3%
CCn1c(COc2ccc(C)cc2)nc2ccccc21,i,5.6%,i,11.2µM*,11.3%
Cc1ccc(S(=O)(=O)CC(=O)Nc2sc3c(c2C(N)=O)CCCC3)cc1,i,.,i,-0.7%,.
CCOc1ccccc1NC(=O)c1cc2ccc3cccnc3c2[nH]1,i,.,i,17.1%,.
O=C(OC12CCCN(C1)/C(=C/c1cccnc1)C2)c1ccc(F)cc1 (configuration not stated),i,.,.,.,.
COc1ccc(NC(=O)CSC2=Nc3ccccc3C3=NC(CCC(=O)NCc4ccco4)C(=O)N23)cc1 (configuration not stated),i,.,i,19.5%,.
Cc1ccc(OCC(=O)Nc2ccc(F)cc2)c([N+](=O)[O-])n1,i,7.0%,i,10.2%[9.22 µM],0.8%
O=C(CCNS(=O)(=O)c1ccc2c(c1)CCN2C(=O)C1CC1)Nc1ccc(F)cc1F,i,0.4%,i,14.2%,.
Cc1c(Cl)cccc1NC(=S)NCCc1ccc(Cl)cc1,i,10.5%,10µM*,?,-26.8%
COc1ccc(/C=N/NC(=O)c2ccn[nH]2)cc1COc1ccc([N+](=O)[O-])c(C)c1,i,28.6%,i,25.1µM*,7.2%
O=C(CCNc1cc(Cl)cc(Cl)c1)c1cccs1,i,-42.1%,i,10µM*,9.4%
O=S(=O)(Nc1cccc(C(F)(F)F)c1)c1ccc(-c2cnc(C3CC3)o2)cc1,i,.,i,25.1µM*,.
Cc1c(CC(=O)N2CCCCC2)c(=O)oc2cc3occ(C(C)(C)C)c3cc12,i,.,i,13.5%,.
O=C(c1ccc(-c2cccc(C(F)(F)F)c2)o1)N1CCCC(C(F)(F)F)C1 (configuration not stated),i,8.3%,i,-4.3%,5.1%
SMILES,FUS suppressor,aSyn rescue,Abeta rescue,TDP-43 yeast inh,Mito fusion act
COc1cc(O)cc(O)c1C(=O)/C=C/c1ccccc1,i,12.2%,i,11.8%,13.4%
Cc1cccc(NC(=O)C2CCN(S(=O)(=O)c3c(C)c(C)cc(C)c3C)CC2)n1,?,26.7%,i,28.3%,20µM*
COc1ccc(NC(=O)c2cc(-c3cc(F)ccc3OC(C)C)n[nH]2)cc1OC,i,2.2%,i,35.5µM*,.
COC(=O)[C@@]12CCCN1[C@H](c1ccc(-c3ccccc3)cc1)[C@H]1C(=O)N(C)C(=O)[C@H]12,i,8.8%,i,-0.8%,9.5%
Cc1cc(Nc2ncc(Cl)cc2Cl)n(-c2ccccc2C)n1,i,-11.4%,i,16.0%,22.4µM*
Cc1ccc(S(=O)(=O)N(C(=O)c2ccncc2)c2ccc(OC(=O)c3ccncc3)cc2)c(C)c1,.,?,i,7.08µM*,2.5%
CCOC(=O)c1c(C)[nH]c(C=O)c1Cc1cccc(Cl)c1,i,8.9%,i,25.1%,12.6µM*
CCOC(=O)N1CCN(c2nc3ccccc3n3cnnc23)CC1,i,2.8%,i,14.3%,25.1µM*
Cc1ccc(N2C(=O)CSC23C(=O)N(CC(=O)NCCc2ccccc2)c2ccccc23)cc1C (configuration not stated),i,0.7%,i,19.9%,.
Cc1ccc(C(=O)N(Cc2nc(-c3ccc(C)cc3)no2)C(C)C)cc1,i,0.5%,i,13.1%,3.0%
O=C(COC(=O)c1ccc(Br)c(S(=O)(=O)N2CCOCC2)c1)NCCc1ccccc1,i,12.5%,i,0.0%,.
COc1ccc2c(c1)c(C(=O)O)c(C)n2CCc1ccc(OC)c(OC)c1,i,14.8%,i,0.0%,-0.9%
COc1ccc(Cl)cc1NC(=O)NCC1CCN(C(=O)OC(C)(C)C)CC1,31.6µM*,-10.5%,i,-12.4%,1.4%
Fc1ccc(Sc2cc(Cl)c(-c3ccccc3)nn2)cc1,i,-0.9%,i,15.8µM*,10.1%
O=C(O)C1C2C=CC(C3CC23)C1C(=O)O (configuration not stated),i,6.6%,i,14.1µM*,-0.9%
Cc1cccc(C)c1-n1nnnc1C1c2ccccc2C(=O)N1CCC(C)C (configuration not stated),i,5.3%,i,0.0%,.
S=c1[nH]nc(COc2ccc(Cl)cc2)n1Cc1ccco1,i,5.2%,12.6µM*,?,-0.2%
Cc1ccc(-c2nnc(SCc3ccccc3C#N)o2)cc1,i,.,i,22.1%,.
O=C(C1=C(O)C(=O)N(c2ncccn2)C1c1ccc(Cl)cc1)c1ccco1 (configuration not stated),31.6µM*,6.0%,i,-0.4%,-2.6%
O=C(NCc1cccc(F)c1)c1cccc(NC(=O)c2nsc3ccccc23)c1,i,.,i,?,.
c1ccc(C2CCC3(CC2)CCC3NCc2cccs2)cc1 (configuration not stated),i,.,.,.,.
Cn1nnnc1SCCCNCc1ccccc1OCc1ccccc1Cl,i,21.8%,i,5.5%,.
CN(C(=O)CSc1nc(-c2ccccc2)cn1N)C(c1ccccc1)c1ccccc1,31.6µM*,-6.7%,i,1.0%,?
CN(c1ccccc1)S(=O)(=O)c1ccc(NC(=S)NC(=O)C2CC2)cc1,i,1.1%,i,17.8µM*,?
O/N=C/c1ccn(-c2ccc(Br)cc2)c1,i,-5.6%,i,14.1µM*,4.7%
Oc1cc2cc(-c3csc(-c4ccc(F)cc4)n3)ccc2[nH]1,.,-15.3%,.,.,.
